Experimental data from the supplement of paper PMC12636033.
± gives the standard deviation of the averaged measurements. The full ranking holds about 33,000 sequences; the median of “E-score (rank enrichment, -0.5 to 0.5)” is about -0.0043, and the highest 2% start at about 0.24. The entries come from a sample that favours the highest values as a whole.

What follows are sequences tested on 2Sp-muMax20 (muMax20 with two 2,6-bis(methyl)pyridine Cys staples) (assay: PBM 8-mer E-score (E-score (rank enrichment, -0.5 to 0.5)); higher = stronger preferential binding).
Experimental: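 Protein binding microarray (universal PBM chip covering all 10-mers in fixed probe flanks) with chemically synthesized human Max(13-93) bHLH-LZ analogs (not full-length Max) bearing noncanonical residues (hArg, Tha, Aib, Nle at 65) and aromatic Cys staples. Read-out per 8-mer (and its reverse complement): E-score (rank-based enrichment, -0.5 to 0.5) and Z-score of median probe intensity.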

Sequence | PBM 8-mer E-score
CACAATAA | 0.0537 ± 0.028
GTCGGCAC | -0.0877 ± 0.06
AATCATGA | 0.124 ± 0.13
CGAAACGA | -0.0544 ± 0.031
CATGCTGA | 0.235 ± 0.031
ATGTGTTG | 0.254 ± 0.023
GACGCGCC | -0.0693 ± 0.078
ATAAATAT | 0.263 ± 0.021
CTACCCCA | 0.283 ± 0.011
CACTATAA | -0.0291 ± 0.0069
GACCCGCC | 0.106 ± 0.0061
ATTCGCCC | 0.0547 ± 0.0036
ATCCAGTC | -0.0864 ± 0.015
ACCCTCGT | 0.00159 ± 0.081
CGGATAAC | -0.215 ± 0.003
AACTATAG | 0.212 ± 0.074
ATACGTAT | 0.339 ± 0.022
AATGATAG | 0.176 ± 0.039
CCATGGGG | -0.0568 ± 0.073
GGGGGAAA | -0.0158 ± 0.089
AATAAAGG | 0.0234 ± 0.076
CTAATTAA | 0.0684 ± 0.14
ACCACATA | 0.0521 ± 0.076
CATTATAC | 0.218 ± 0.0061
CACGCGGA | 0.357 ± 0.015

Sequence | PBM 8-mer E-score
ACCCTCCT | -0.0498 ± 0.0072
AAATATAA | 0.255 ± 0.03
AATATTTA | 0.282 ± 0.036
GCCCCCCC | -0.1861 ± 0.0003
ACATAGGA | 0.102 ± 0.044
ACTCGCTG | -0.155 ± 0.038
ATAGGGGA | 0.138 ± 0.033
ATATGACA | 0.25 ± 0.012
AGCATGAG | 0.121 ± 0.064
AAGGGGCG | -0.00545 ± 0.089
ACATTATA | 0.282 ± 0.0059
AGTGCACA | -0.000545 ± 0.11
ACGCACAA | 0.0234 ± 0.071
AGCTTATC | 0.0357 ± 0.093
CACTTGAA | 0.112 ± 0.02
GAATTGAA | 0.0949 ± 0.085
AAAGGGCT | -0.0325 ± 0.13
AATGTATA | 0.269 ± 0.048
CTACTTTA | 0.0402 ± 0.06
ACCCGCCC | 0.3697 ± 0.0017
AACATATA | 0.269 ± 0.036
CACCAACA | 0.106 ± 0.0083
CAGGGGGA | 0.00992 ± 0.059
CCAAGGGG | -0.104 ± 0.046
CTGCATAC | 0.0466 ± 0.068

Sequence | PBM 8-mer E-score
CCATCGGG | -0.247 ± 0.14
GGTTGCAA | 0.0477 ± 0.016
AAACATGG | 0.153 ± 0.0082
GGATTGCC | -0.202 ± 0.012
AATTGATG | 0.25 ± 0.021
AATATGGC | 0.302 ± 0.044
GCCAGGGC | -0.343 ± 0.022
AATGCGTA | 0.186 ± 0.021
GACGTGGA | 0.055 ± 0.0074
GATGCGTA | 0.12 ± 0.027
GGCTCAGA | -0.204 ± 0.025
ATGGTCCG | -0.11 ± 0.052
CAGTCATG | 0.0672 ± 0.14
ATATGATG | 0.181 ± 0.031
GGCCTCGA | -0.238 ± 0.045
AGTATAAC | 0.0726 ± 0.034
TGGGGGAA | 0.0001 ± 0.016
CGATTGCA | 0.000985 ± 0.025
CAGCATGA | 0.131 ± 0.046
TCAACCGA | -0.0249 ± 0.02
GACTTGTA | 0.124 ± 0.17
ACCACATG | 0.318 ± 0.0037
GCACGTCC | -0.107 ± 0.035
ATCACGCC | 0.192 ± 0.043
AACACATG | 0.224 ± 0.05

Sequence | PBM 8-mer E-score
ATCACGGA | -0.0223 ± 0.047
AATATATT | 0.2823 ± 0.0018
CATTGATA | 0.179 ± 0.1
CATATTGG | 0.251 ± 0.0054
ATCGATCA | 0.0704 ± 0.044
CCCGCACA | -0.141 ± 0.011
ATGATGTC | 0.14 ± 0.091
AACGGCCA | -0.0961 ± 0.022
AATATCAC | 0.189 ± 0.038
GGCGGGAA | 0.0758 ± 0.012
ATCAATTG | 0.255 ± 0.068
CCAGCAGG | -0.054 ± 0.077
AGGAACAT | -0.135 ± 0.031
ATGATACA | 0.274 ± 0.042
AATGTAAA | 0.311 ± 0.014
GCAGACGC | -0.0631 ± 0.015
CCATCTTA | -0.102 ± 0.052
CTCAATTA | 0.0912 ± 0.079
ATATAGTC | 0.238 ± 0.069
CCGCGCGA | -0.0339 ± 0.029
CCCCGCCG | 0.131 ± 0.011
ATGATACC | 0.11 ± 0.016
ACACAATG | 0.122 ± 0.025
CTTGCTAA | -0.0836 ± 0.038
TAACGACA | 0.087 ± 0.0014

Sequence | PBM 8-mer E-score
ACGTGATG | 0.244 ± 0.0044
CCCCACAA | 0.245 ± 0.013
AAGGCATT | -0.0085 ± 0.05
CGTAATTA | 0.133 ± 0.0041
GAGAGCAA | -0.127 ± 0.12
ATTCAGAC | -0.0466 ± 0.061
AAATATCA | 0.132 ± 0.038
GAATATTC | 0.189 ± 0.064
CGAATGCA | 0.32 ± 0.04
ACATATAG | 0.174 ± 0.031
GATAGCAC | 0.151 ± 0.043
CTGGCAAA | -0.0382 ± 0.063
CGGTTCCC | -0.179 ± 0.095
CATATAAA | 0.323 ± 0.008
CACAAATC | 0.052 ± 0.071
ATATCAGC | 0.0631 ± 0.073
GCTGTTGA | -0.119 ± 0.013
GTATGAGA | 0.124 ± 0.0095
ACATGTGC | 0.283 ± 0.052
TCGGAAGA | -0.155 ± 0.038
AGGACAAT | 0.0666 ± 0.068
CCCAACTA | 0.161 ± 0.022
CAATATAA | 0.152 ± 0.1
AACCTACT | -0.0133 ± 0.062
CATACTAG | 0.243 ± 0.0018

Sequence | PBM 8-mer E-score
ACTGGCTC | -0.126 ± 0.031
AAGCTGCT | -0.0983 ± 0.048
ATATCCTC | 0.265 ± 0.056
AAGGCCGC | -0.0467 ± 0.032
GAACGGTA | -0.0592 ± 0.0044
CATACCTA | 0.0465 ± 0.0019
TAATAAAA | 0.231 ± 0.053
AAATAGGG | 0.208 ± 0.0056
ACGTCGCA | -0.0865 ± 0.15
GAGCATGC | 0.233 ± 0.065
ATAGAATA | 0.171 ± 0.011
ATCATGCG | 0.136 ± 0.013
CAGAAAAG | 0.0222 ± 0.11
CCCTCCCA | 0.353 ± 0.04
ATCAATTC | 0.159 ± 0.024
GTGTATAA | 0.103 ± 0.024
TATACAAA | 0.256 ± 0.065
AAAATAAC | 0.2 ± 0.041
CCTAATTA | 0.0904 ± 0.21
GGGGCAAA | 0.0419 ± 0.059
TCGTCTCA | -0.0634 ± 0.048
ACGCCCCC | -0.168 ± 0.036
AATATTGG | 0.0895 ± 0.038
ATTAATAC | 0.256 ± 0.1
CTTGACGA | 0.00312 ± 0.0077

Sequence | PBM 8-mer E-score
ATAAGGAT | 0.258 ± 0.011
CCCTCGCA | 0.109 ± 0.031
CTATTAAA | 0.141 ± 0.053
TCGTCCCA | 0.114 ± 0.012
ATACTTGG | 0.0935 ± 0.004
ACCGCGTC | -0.0765 ± 0.041
ATAATCAT | 0.27 ± 0.013
CCCCCTCC | -0.0372 ± 0.049
CGGTAACC | -0.288 ± 0.086
GAAATCAC | 0.142 ± 0.072
GGATATTA | 0.161 ± 0.084
CTATGACA | 0.106 ± 0.0052
AACGCGAC | 0.0983 ± 0.018
AATATACA | 0.272 ± 0.012
TATTATAA | 0.244 ± 0.079
CTTATATA | 0.166 ± 0.073
ATAATTAC | 0.297 ± 0.044
AATTAATT | 0.242 ± 0.031
ACTATTAG | -0.00553 ± 0.16
GCATCATA | 0.169 ± 0.0065
GTCAACTA | 0.0356 ± 0.0025
ACATAGCT | -0.143 ± 0.0071
